# Screens from PubChem BioAssay.
# Shown are actives, neighbours in structure and some others; about 3.1% of the full set was active somewhere.
# proKLK7 act: proKLK7 (human) activation, primary screen; activation, % at 7 µM; purified proKLK7, EDANS-DABCYL substrate fluorescence; 100% is mature enzyme control, 0% vehicle; actives 0.9% (n = 370,000);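 active = activation above the mean of all tested compounds plus 3 SD, computed per campaign excluding outliers beyond control limits, cut at about 13% in these data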
# UHRF1 MBD2 ctr: UHRF1 methyl-DNA binding inhibition | Q96T88 | UHRF1 binding to methylated oligo, TR-FRET | inhibition, % at 4.4 µM | actives 0.75% (n = 370,000); in the data active = inhibition above about 21%;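 also: UHRF1 SRA domain binding a hemimethylated CpG hairpin DNA probe; 0% = median of test compound wells and 100% = reference inhibitor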
# Rin1-Abl PPI inh: inhibitors of human Rin1-Abl protein interaction; P00519+Q13671; AID 588664; actives 0.4% (n = 360,000); inhibition, % at 7.35 µM; TR-FRET Rin1/Abl binding, biochemical; in the data active = inhibition above about 5%, passing the limit was not always enough
# MBD2 DNA inh: MBD2-methylated oligo binding inhibition | Q9UBB5 | TR-FRET, MBD2 binding to methylated oligonucleotide | inhibition, % at 4.4 µM | actives 0.31% (n = 370,000) | AID 686964; in the data active = inhibition above about 13%
# Neddylation inh: blocks human cullin neddylation. TR-FRET cullin neddylation, biochemical. AID 651699. actives 0.58% (n = 360,000). calls only at 25 µM. P61081+Q13564; in the data active = inhibition above about 36%
# LEDGF integ inh: blocks HIV-1 LEDGF/p75-dependent DNA integration | AID 743269 | TR-FRET IN-LEDGF/p75 DNA integration, Eu/Cy5 | actives 0.64% (n = 370,000) | inhibition, % at 3.7 µM;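 active = inhibition above the screen-wide mean plus 3 SD, cut at about 13% in these data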;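 also: signal is the Cy5 over europium emission ratio at 671 and 618 nm; 0% = plate median of compound wells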
# Active calls of the source: *; i = inactive; x = no result shown; + = active, no number.
SMILES,proKLK7 act,UHRF1 MBD2 ctr,Rin1-Abl PPI inh,MBD2 DNA inh,Neddylation inh,LEDGF integ inh
O=C(CN1C(=O)[C@@H](Cc2ccccc2)N=C(c2ccccc2)c2ccccc21)NC1CCCCC1,0.4,-1.2,x,-1.5,x,-1.6
O=C(N/N=C/c1c(O)n(Cc2ccc(F)cc2)c(=O)[nH]c1=O)c1ccccc1O,-2.6,-0.4,-0.6,5.4,i,-5.6
NCC(CC(=O)O)c1ccc(Cl)cc1 (stereo unspecified),0.0,24.9*,-0.6,8.9,i,0.5
O=C(NC(=S)N1C[C@H]2C[C@H](C1)c1cccc(=O)n1C2)c1ccc(Cl)cc1Cl,0.7,90.8*,1.1,3.7,i,0.2
O=C1NC(=O)N(c2ccccc2)C(=O)/C1=C/c1coc2ccc(O)cc2c1=O,-8.1,27.4*,-5.2,5.2,i,7.9
N#Cc1ccc2nc(-c3ccc(CN4CCC(n5c(=O)[nH]c6cc(Cl)ccc65)CC4)cc3)c(-c3ccccc3)nc2c1,-2.8,-2.0,x,-3.0,x,-2.6
CCOC(=O)[C@]1(C#N)[C@@H]2C=CC(C(N)=O)=CN2[C@@H](C(N)=O)[C@@H]1c1ccc(F)cc1,0.6,-6.1,-1.9,-0.3,i,1.3
CCCc1cc(=O)oc2cc(OCC(=O)N3CCC(C(=O)O)(c4ccccc4)CC3)ccc12,-0.3,2.6,-2.8,2.7,+,-3.3
COC(=O)C1=C(c2ccc(OC(F)(F)F)cc2)C[C@@H]2CC[C@H]1N2C(=O)NCc1cc(C)oc1C(F)(F)F,0.0,-1.1,1.1,1.9,i,0.3
CCC12CCN(CC3(O)CC3)C(Cc3ccc(O)cc31)C2(C)C (stereo unspecified),-0.3,-0.2,x,-7.8,x,2.2
C=CCN1C(=O)NC(=O)/C(=C\c2ccc(-c3ccccc3[N+](=O)[O-])o2)C1=O,-0.5,55.8*,0.6,3.4,i,3.8
COC(=O)C1=C(c2ccc(F)cc2OCc2ccccc2)C[C@@H]2CC[C@H]1N2C(=O)NCCN1CCOCC1,0.4,-2.8,3.2,2.5,i,19.4*
Nc1cccc(SC2CC(=O)N(c3ccc(Cl)cc3C(=O)c3ccccc3)C2=O)c1 (stereo unspecified),0.9,28.0*,0.2,-3.6,i,-3.2
O=P(O)(Oc1ccccc1)c1ccccc1,0.0,20.9*,1.1,8.0,i,5.6
COC(=O)[C@@]1(C#N)[C@@H]2C=CC(C(C)=O)=CN2[C@@H](C(N)=O)[C@@H]1c1ccc(F)cc1,3.5,24.7*,-2.6,-3.5,i,0.0
O=C1NC(=O)N(Cc2ccco2)C(=O)/C1=C\c1cccn1CCOc1ccc(Cl)cc1,0.1,54.9*,0.1,2.3,i,61.4*
COc1ccc(C(=O)NC(=S)N2C[C@H]3C[C@H](C2)c2cccc(=O)n2C3)cc1OC,1.0,2.0,2.4,5.8,i,-4.9
Fc1ccc(CCNCc2ccc(Br)cc2)cc1,-0.3,34.7*,-1.6,1.6,i,1.6
c1cncc(-c2ccc3n2Cc2cnnn2-c2ccccc2-3)c1,-0.5,-0.1,x,-3.4,x,1.9
CC(C)C(CN1CCC(C)(c2cccc(O)c2)[C@@H](C)C1)NC(=O)C1Cc2ccc(O)cc2CN1 (stereo partly specified),-0.4,0.7,x,-1.0,x,1.0
O=c1[nH]c(=O)n(-c2cccc(F)c2)c(O)c1/C=C1\C=Nc2ccccc21,-0.2,22.2*,1.6,11.8,i,5.2
c1ccc2c(c1)[IH]c1ccccc1-2,-0.3,-23.3,-7.8,10.8,i,-2.7
C[C@]12C[C@H](O)[C@@H](O)C[C@@H]1CC[C@@H]1[C@@H]2CC[C@]2(C)C(=O)CC[C@@H]12,0.1,0.7,5.4,-2.0,i,0.8
O=C1NCN(c2ccccc2)C12CCN(C(c1cc3ccccc3o1)c1nnnn1C1CCCCC1)CC2 (stereo unspecified),0.2,23.4*,8.4,7.7,i,-1.6
O=C(CCN1CC1)OCCOC(=O)CCN1CC1,-0.3,1.7,2.1,6.6,i,-3.6
SMILES,proKLK7 act,UHRF1 MBD2 ctr,Rin1-Abl PPI inh,MBD2 DNA inh,Neddylation inh,LEDGF integ inh
N#CC1c2ccccc2-n2nncc2CN1C(=O)c1ccc([N+](=O)[O-])o1 (stereo unspecified),0.1,0.3,x,-4.2,x,3.2
CN1CC[C@@H]2CN[C@H](c3ccccc3Br)C[C@@H]21,0.0,2.8,x,2.3,x,1.4
c1ccc([C@@H]2CO2)cc1,x,x,1.0,x,i,x
CC(Cc1cccs1)NCc1ccccc1 (stereo unspecified),0.7,29.3*,-1.7,0.0,i,-1.5
CN1CCN(CC(=O)Nc2ccc(Cl)cc2C(=O)c2ccccc2)CC1,-1.3,0.5,0.8,3.9,i,3.6
O=C(N/N=C/c1c(O)n(Cc2ccccc2)c(=O)[nH]c1=O)c1ccccc1O,-1.6,-3.5,-0.5,-0.3,+,-3.7
Cc1ccc(/C=C2\C(=O)NC(=S)N(c3ccccc3F)C2=O)s1,-0.3,-2.7,-2.0,0.7,i,0.8
O=C1NC(=O)N(c2ccccc2F)C(=O)/C1=C/c1ccc(Sc2nc3ccccc3[nH]2)o1,1.8,9.0,-0.2,-5.0,i,22.4*
CC(C)CC1C(C#N)=C(N)Oc2c1c(=O)oc1ccccc21 (stereo unspecified),0.4,75.7*,1.9,-2.1,i,6.8
CCn1nc(-c2cccs2)nc2c(=O)n(C)c(=O)nc1-2,x,x,19.9*,x,i,x
O=C1NC(=O)N(c2cccc(Cl)c2)C(=O)/C1=C\c1ccc(Sc2nc3ccccc3[nH]2)o1,0.9,11.8,-0.5,-0.7,i,19.5*
COc1ccc(/C=C2/C(=O)N(Cc3ccco3)C(=O)N(C(C)C)C2=O)cc1,-0.2,31.7*,-5.2,0.6,i,32.8*
COc1cc2c(cc1O)C[C@H]1NCCc3cc4c(c-2c31)OCO4,-17.6,30.5*,1.4,22.6*,+,1.3
N#CC1=C(N)Oc2c(c(=O)oc3ccccc23)C1c1ccc(OC(=O)N2CCOCC2)cc1 (stereo unspecified),-0.3,37.5*,-2.0,3.8,i,1.5
Cc1ccc(/C=C2\C(=O)NC(=S)N(c3ccc(F)cc3)C2=O)o1,-0.2,-1.6,5.0,-1.5,i,4.9
Cc1ccc(N2C(=O)/C(=C/c3ccc(CN(CCC#N)S(C)(=O)=O)o3)C(=O)NC2=S)cc1,x,x,5.2*,x,i,x
O=C(O)C1CC2(Cl)C(Cl)=C(Cl)C1(Cl)C2(Cl)Cl (stereo unspecified),0.1,4.3,1.7,-0.2,i,5.0
CCOP(=O)(CCP(=O)(OCC)OCC)OCC.C[CH2][Sn]([Cl])([Cl])[CH2]C,-0.1,3.4,5.1,5.8,i,-2.3
Cc1ccc(OCC(=O)Nc2ccc(Cl)cc2C(=O)c2ccccc2)cc1,-0.3,3.5,-0.5,0.3,i,-1.8
Cc1ccccc1N1CCN(C2CCCN(C(=O)Cc3c(C)noc3C)C2)CC1 (stereo unspecified),0.5,-2.5,2.3,0.9,i,-0.8
